Source: PubChem
Many of the other results were omitted from the sample, so hits are more common in it than they were.
Pf Dd2 inh – qHTS Primary assay for Inhibitors of Plasmodium falciparum Dd2 growth in vitro; P. falciparum Dd2 growth, SYBR Green, 72 h; Potency, µM (top dose mostly 28.9 µM), usual class: inhibitors; 120,000 compounds, 4.3% hits; AID 1347417, 2020; active = well fitted inhibition curve with a large enough effect; also: nearly all actives have a fitted effect of over 65% in size
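Readout: SYBR Green fluorescence, 485 nm excitation, 535 nm emission, after ~16 h lysis at 37C. Before that, Dd2-infected red cells (2.5% hematocrit) grew 72 h with compound, 29 uM top final concentration.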
Hits are given with their value; - = inactive; [ ] = remark or other dose.

SMILES	Pf Dd2 inh
CC(=O)NCC(=O)NCc1nnc2ccc(-c3ccc(C)c(C)c3)nn12	-
CCN(CC)c1ccc(NC(=O)Cn2c3ncccc3c(=O)n2-c2ccccc2)c(C)c1	-
Cc1cccc(C(=O)N2CC(Oc3ccc(-c4nc(-c5ccccc5)no4)cc3)C2)c1	-[5.79 µM]
COc1ccc(N2CCN(Cc3nc(-c4ccc(C)cc4)no3)CC2)cc1	-
C[C@H](O)c1onc(-c2ccc(Cl)cc2)c1C(=O)NC1CCC1	-
COC(=O)c1ccc([C@@H]2Nc3c(OC)ccc(C)c3[C@@H]3C=CC[C@@H]32)cc1	3.2µM
CC1(C(=O)NCC2CC2)CCc2cnc(NCc3ccccc3)nc21 (stereo not drawn)	-
CC1=C[C@@H](CNC(=O)c2cccnc2)[C@H](C(C)C)C[C@H]1CC(=O)NCc1ccccn1	-
CCCCc1nn(CC(=O)N2C[C@H]3CC=C(C)C[C@H]3C2)c(=O)n1CC	-
CC(C)NC(=O)C[C@@H]1C[C@H]2O[C@H](CNCc3cnccc3Cl)[C@@H](O)[C@H]2O1	-
CO[C@H]1C[C@@H](O)C12CCN(C(=O)Cn1cc(C)c(=O)[nH]c1=O)CC2	-
COC(=O)c1ccc2c(c1)N(Cc1ccc(F)cc1)C(=O)c1ccccc1S2	-
CN(C)C(=O)N1CCCn2nc(CNC(=O)c3sccc3N)cc2C1	-
Cc1nn(C)cc1CN1C[C@@H](COCC(N)=O)[C@H](c2ccncc2)C1	-
O=C(c1n[nH]c2c1CCCC2)N1CCCC2(C1)Nc1cccnc1NC2=NC1CCCC1 (stereo not drawn)	-[5.79 µM]
COCCN1C(=O)c2ccccc2C(C(=O)NCCCc2ccccc2)C12CCCC2 (stereo not drawn)	11µM
Cc1nn(-c2ccc(C(F)(F)F)cc2)c(C)c1[C@@H]1C=C[C@@H](NC(=O)CSCC(=O)O)C1	-
CCC(=O)N1CCc2cc(CNC(=O)Cc3ccc(OC)c(OC)c3)ccc21	-
O=C(c1cccc(F)c1)N1CCC2(CC1)N(CC1CC1)C(=O)CS2=O (stereo not drawn)	-
Cc1[nH]ncc1CNC(=O)CCC[C@@H]1[C@H]2CCCN3CCC[C@@H](CN1Cc1cccnc1)[C@@H]23	-
CCSc1nc(-c2ccccc2F)nc2c1Cc1c(CO)cnc(C)c1O2	-
COc1ccc(C(=O)Nc2cc(C(C)C)c(O)c(S(=O)(=O)c3ccc(OC)cc3)c2C)cc1	-
COc1ccc(-c2noc(CSc3nnc(-c4ccncc4)n3-c3ccccc3)n2)cc1	-
CCCN1CCC2(CCN(C(=O)Nc3ccccc3)CC2)Oc2ccccc21	-
Cc1noc(C2CC3(CCN(C(=O)CCC4CCCC4)CC3)CN2C)n1 (stereo not drawn)	4.5µM
SMILES	Pf Dd2 inh
CC(=O)NC[C@H]1OC[C@@H](NC2CCCC2)[C@@H]1O	-
COc1cccc(-c2cc(-c3ccccc3)nc3c(C)noc23)c1	14µM
O=C(c1cccnc1)N1CC2CC(C1)[C@H]1CCCC(=O)N1C2 (stereo partly drawn)	-
CO[C@H]1[C@H](NC(=O)c2cc3ccccc3n2C)c2ccccc2C12CCNCC2	7.94µM
COc1ccccc1C(=O)N(C)Cc1cccn1C	-
CN1c2cc(C(=O)Nc3cccc(Cl)c3)ccc2C(=O)N2CCCCCC21 (stereo not drawn)	-
CC(C)c1ccc(NC(=O)Cn2c(=O)n(CC3CCC(C(=O)NCCc4ccccc4)CC3)c(=O)c3ccccc32)cc1 (stereo not drawn)	3.2µM
O=C(c1cccnc1)N1CCC(c2nnc3n2C(C(=O)N2CCOCC2)CC3)CC1 (stereo not drawn)	-
N#Cc1cccc(C(=O)N2CCc3c(n(Cc4ccccc4)n(-c4ccccc4)c3=O)C2)c1	-
Cc1cc(F)ccc1OCC(=O)c1ccc2c(c1)N(C(C)C(=O)NCc1ccc(F)cc1)C(=O)CO2 (stereo not drawn)	-
O=C(c1cnn(Cc2ccccc2)c1)N1CCCn2nc(CO)cc2C1	-
O=C(Nc1ccc(F)c(F)c1)c1cc(S(=O)(=O)NC2CCCC2)ccc1F	-
O=C1NCCCCCCN(C(=O)C2CC2)[C@H]2CCCC[C@@H]12	-
Cc1ncc(CO)c2c1Oc1nc(-c3ccccc3F)nc(SCC(=O)N3CCCCC3)c1C2	-
Cc1nn(C)c(C)c1CCC(=O)N1CCc2[nH]cnc2C1C(=O)O (stereo not drawn)	-
O=C(Cn1cccc1-c1nc(-c2ccc3c(c2)OCO3)no1)Nc1ccccc1	2.8µM
O=C(c1ccco1)N1CCN(C(=O)N2CC3CC(C2)[C@H]2CCCC(=O)N2C3)CC1 (stereo partly drawn)	-
Cc1csc(NC(=O)C2c3ccccc3C(=O)N(Cc3ccccc3)C23CCCC3)n1 (stereo not drawn)	3.5µM
Cc1ccc(-c2cc(C(=O)N3CCC(Cc4nncn4C(C)C)CC3)c3ccccc3n2)cc1C	5µM
COc1ccc(-c2cn3c(n2)sc2cc(C(=O)NCCCN4CCCCCC4)ccc23)cc1	8.9µM
Cc1ccc(C(=O)N2CCC(OC3CCN(C)CC3)CC2)cc1F	-
C=CCNC(=O)N1CC[C@@H](CC(=O)O)[C@@H](CC2=NCCc3cc(OC)ccc32)C1	-
CCCn1c(C)cnc1CC1CCN(S(=O)(=O)c2ccc3c(c2)CCC3)C1 (stereo not drawn)	1µM
c1cc2c(cc1OC1CN(CC3CC3)C1)OCO2	-
COCc1nc(C2CCCN(C(=O)CCc3ccccc3)C2)no1 (stereo not drawn)	-
SMILES	Pf Dd2 inh
CCn1cc(C(=O)N2CCN(c3cc(C)ccc3C)CC2)c(=O)c2cc(S(=O)(=O)N3CCCCC3)ccc21	-
O=C(CCc1ccccc1)N1C[C@@H](CO)[C@H](c2ccncc2)C1	-
CCOC(=O)c1[nH]c(C)c(CCC(=O)N2CCN(c3cccc(OC)c3)CC2)c1C	4µM
CCCN(Cc1ccc(S(=O)(=O)NC)cc1)Cc1ccccc1OC	-
CC(=O)N1CC2(CCN(C3COC3)C2)Cc2ccccc21 (stereo not drawn)	-
O=C(O)C1(Oc2ccccc2F)CCN(Cc2ccc(CO)o2)CC1	-
COc1ccc(-c2nc3ccc(C)cn3c2Nc2ccc3c(c2)OCO3)cc1	-
COc1ccc(C)cc1NC(=O)N1CCC(CN2CCC(C)CC2)CC1	-
Cc1noc(-c2ccc(OC3CN(C(=O)NCCc4ccccc4)C3)cc2)n1	-[5.79 µM]
Nc1nc(C2CC(NC(=O)c3ccc(CO)cc3)C2)cc(=O)[nH]1 (stereo not drawn)	-
O=C(NCCCN1CCCCC1)c1[nH]c2ccccc2c1Sc1ccc(Cl)cc1	-
O=C1CC2(CCN(C(=O)c3ccccc3)CC2)Oc2cc(Cl)ccc21	-
Cc1nnnn1-c1ccc(C(=O)Nc2ccc3c(c2)C(=O)N2CCC[C@H]2C(=O)N3)cc1	-
CCCCN1C(=O)c2ccccc2C(C(=O)NCc2ccncc2)C12CCCCC2 (stereo not drawn)	-
O=C1NC2(CCN(CC3CCCCC3)C2)OCc2ccccc21 (stereo not drawn)	-
COCC(=O)N[C@H]1C[C@@H](Cc2cc(CN(C)Cc3ccccc3)on2)C1(C)C	8.91µM
Cc1ccc(C)c(N2CCN(C(=O)c3cn(CC(C)C)c(=O)c4c3c3ccccc3n4C)CC2)c1	2.5µM
CCCSc1oc(-c2cccs2)nc1S(=O)(=O)c1ccc(C)cc1	-
O=C(NC1CCN(c2cc(-c3cccs3)[nH]n2)C1)c1ccc2[nH]ccc2c1 (stereo not drawn)	-
COc1ccc(C(=O)N2CCC3(CC2)C(OC)C(=O)N3CC2CC2)cc1F (stereo not drawn)	-
Cc1ccc(C)c(CN2CCn3nnc(-c4nc(-c5ccsc5)no4)c3C2=O)c1	-
COc1ccc(C2Cn3cnc(C(=O)N4CCC(C(=O)Nc5cccc(F)c5)CC4)c3CO2)cc1 (stereo not drawn)	-
COc1cccc(CN2CC[C@@H]3C(=O)NCCCCCCN(Cc4ccncc4)[C@@H]3C2)n1	3.98µM
CCOC(=O)c1c(NC(=O)c2ccc(S(=O)(=O)N3CCC(C)CC3)cc2)sc2c1CCN(C)C2	8.9µM
COc1ccc(NC(=O)Nc2ccc(C)n(CC(=O)Nc3ccc(C)c(C)c3)c2=O)cc1	-
Cc1ccc(NC(=O)Cn2c(N(C)Cc3ccccc3)nc(C)cc2=O)c(C)c1	-
CN1CCCCCCN(C(=O)Nc2ccc3c(c2)OCCO3)CCC1=O	-
COc1ccccc1Cc1nc2ccccc2nc1SCC(=O)NCc1ccccc1Cl	0.89µM
CC(C)c1ccc(C(=O)N2CC(C(=O)NCCc3ccncc3)C3(CCOCC3)C2)cc1 (stereo not drawn)	-
COc1ccc(C(=O)N[C@H]2CCOC[C@H]2C2CCOCC2)cc1O	-
